# Laboratory results reported in ChEMBL document CHEMBL4513216, “Probing the Open Global Health Chemical Diversity Library for Multistage-Active Starting Points for Next-Generation Antimalarials” (ACS Infect Dis, 2020).
# Out of some 65,000 compounds screened, about 2,100 (3.2%) showed an effect of 50% or more. The median lay at about -52%. The list comes from a sample in which strong results are over-represented; it also holds similar structures and randomly drawn compounds.
# System: Plasmodium falciparum
# Assay: Screen against P. falciparum Asexual Blood Stage (ABS), at 5uM
# Format: functional, Dd2
# Conditions: tested at 5 uM
row,SMILES,INHIBITION [%]
1,Cc1nc(CC(=O)N2CCCC(N(C)Cc3ccccc3)C2)cs1 (centres undefined),-55.85
2,Cc1cnn(CCNCc2csc(-c3ncccn3)n2)c1,71.5
3,COCC1CC2(CCN(c3ccccn3)CC2)CN1C(C)C (centres undefined),-41
4,Cc1cc(NC2CC3(CCN(Cc4csc(C)n4)C3)C2)ncn1 (centres undefined),-142
5,NCCn1nc(C2CCN(Cc3ccccc3Cl)C2)c2nccnc21 (centres undefined),80.1
6,Cc1nc(CN2CCOCC3(CCN(c4ccccn4)C3)C2)cs1 (centres undefined),0.814
7,COc1c(C)cnc(CN2CCC(N(C)C(C)C(N)=O)CC2)c1C (centres undefined),78.2
8,CN1CCC(NCC(O)c2cccc(OCc3ccccc3)c2)CC1 (centres undefined),90.7
9,Cc1nnc(N2CCCC3(CN(Cc4cccnc4)CCO3)C2)o1 (centres undefined),-77.8
10,Cc1ncsc1CN1C[C@@H]2CCCO[C@@H]2[C@H](Nc2ccccn2)C1,-27.2
11,COCCN1CCC2(CC1)C(=O)Nc1ccc(C(=O)NC(C)C)cc12,-102
12,O=C1CSC(c2ccc(F)c(Cl)c2)c2c(n(C3CCOCC3)[nH]c2=O)N1 (centres undefined),-35.3
13,COCCN1CCC2(C1)CN(c1ncccn1)C2,-85.3
14,O=C(NCCCN1CCCCC1)c1ccc(-n2ccc3ccccc32)s1,79
15,CN(C)C(=O)CN1CCO[C@H]2CN(c3ccccn3)C[C@H]21,-57.3
16,CN[C@@H]1CCC[C@@H](Oc2ccccc2Oc2ccc(C)cc2)[C@@H]1O,90.3
17,Cc1cnn(CCCNCc2csc(COc3ccccc3)n2)c1,70.9
18,Cc1cccc(CO[C@@H]2C[C@H]3CN(c4ncccn4)CCN3C2)n1,-75.8
19,Cc1cn2c(n1)C(CNCc1cccc3c1OCO3)CCC2 (centres undefined),82.1
20,Cn1ncc2c(NC3CCSC3)nc(-c3ccncc3)nc21 (centres undefined),83.1
21,COc1cccc(CNCc2ccccc2Cl)c1O,77
22,CC(Cc1cccc(F)c1)NCc1cnc(N2CCN(C)CC2)nc1 (centres undefined),67.6

row,SMILES,INHIBITION [%]
1,Cc1cccc(C2(NCCCS(C)(=O)=O)CCCC2)c1,88.9
2,Cc1cccc(CN2CCC[C@@H]3CN(C(=O)c4ccco4)C[C@@H]32)n1,-73.5
3,Cc1nc(-c2ccccc2F)sc1C(=O)N1CCC(=O)CC1,-67.5
4,CCOC(=O)C1(Cc2ccccc2)CCCN(Cc2nccn2CC)C1 (centres undefined),71.1
5,Cc1cc(CN2C[C@@H]3COC[C@]3(COCC(=O)N(C)C)C2)no1,-23
6,CN1CC[C@H]2OCC[C@@]2(C(=O)NCCc2ccccn2)C1,12.7
7,Cc1[nH]c2ccc(CNC3CCN(Cc4ccccn4)CC3)cc2c1C,93.6
8,CCN(CC)C(=O)C1CCC2(CCNCC2)CO1 (centres undefined),-31.8
9,Cc1cccc(CN2CC[C@H]3C[C@@H](C)O[C@@H]3C2)n1,-46.7
10,Cc1oncc1C(=O)N1CC[C@H]2[C@H]1CCN2Cc1ccccn1,-23.4
11,CCC(=O)NCC(c1ccc(SC)cc1)N1CCc2sccc2C1 (centres undefined),77.1
12,CCN1CCC2(COCc3cnc(NCC4CC4)nc32)C1 (centres undefined),1.43
13,CC[C@@H]1N(Cc2cccnc2)CCC[C@]12CCC(=O)N2C,-25.2
14,c1cc(CN2CCO[C@@H]3CNC[C@@H]32)cs1,-38.5
15,c1cnc(N2CCOC3(COCCN(Cc4cc[nH]n4)C3)C2)nc1 (centres undefined),-27.9
16,Cn1ccnc1CN1CCC2(CC(=O)N(c3ccccn3)C2)C1 (centres undefined),-145
17,COc1cccc(CNC(CN2CCN(C)CC2)c2ccccc2)c1 (centres undefined),82
18,CCn1ccnc1CN1CCCC(CO)(Cc2cccc(Cl)c2)C1 (centres undefined),76.8
19,CC(C)(C)n1cc(C2=CCN(CCc3ccccn3)CC2)cn1,45.2
20,Cc1ccccc1CC(=O)N1C[C@@H]2CC[C@H]1CN(Cc1cccnc1)C2,-11.4
21,Cc1ccc(OCC(=O)N2CCN[C@H]3CS(=O)(=O)C[C@H]32)cn1,-103
22,Cc1ccccc1C1(CN)CCOCC1,36.4

row,SMILES,INHIBITION [%]
1,c1cnc(N2CCN3C[C@H](Oc4cncnc4)C[C@H]3C2)nc1,-102
2,Cc1nc(O)cc(CNC(=O)CC[C@@H]2CCCN3CCCC[C@H]23)n1,-4.68
3,NC1CCc2nc(-c3cccnc3)nc(Nc3ccc(F)cc3)c2C1 (centres undefined),87.1
4,CCn1ccnc1CN1CCCN(C(=O)Cc2ccc(C)s2)CC1,-75.1
5,CCc1ccc(C2c3nc[nH]c3CCN2Cc2nccn2CC)nc1 (centres undefined),90.1
6,CCOc1cccc(C(C)NC(=O)N2CCC3(CC2)OCCO3)c1 (centres undefined),-117
7,Cc1ccc(N2CCO[C@H]3CN(Cc4nccs4)C[C@H]32)nn1,-168
8,CN1CCC(N2CCN3C(=O)NC[C@H]3C2)CC1,-11
9,CC(C)(C)n1cc(C(=O)O)c(-c2ccc(F)cc2F)n1,-86.4
10,CN(c1ncccc1C#N)C1CCN(CCc2ccccn2)CC1,20.6
11,CN(C)C[C@@H]1CN(C2CCN(c3ccccc3Cl)CC2)C[C@@H]1CO,74
12,CN(C)C(=O)[C@H]1C[C@@H]2CCN(Cc3ccncc3)C[C@H]2O1,-59.7
13,O=C([C@H]1C[C@H]2OCC[C@H]2N(Cc2ccncc2)C1)N1CCCCO1,-62.9
14,Cc1noc(C)c1CN1C[C@@H]2OCCN(Cc3cnn(C)c3)[C@@H]2C1,-2.02
15,Clc1ccc(-n2nnnc2C2(NCc3ccco3)CCCCC2)cc1,5.42
16,CCC(=O)NCC(=O)NCC(C)(C)c1cccc(Br)c1,87.2
17,COC(=O)c1cc(OCC2CCC2)cc(C(=O)N[C@@H]2CNCC[C@H]2O)c1,90.1
18,c1cc(CO[C@H]2CC[C@H]3[C@H]2OCCN3Cc2nccs2)ccn1,-84.3
19,CCCc1nc(N2CCCN3CCC[C@H]3C2)c2cnn(C)c2n1,-7.45
20,Cc1ccc(N2CCC3(CCCN3Cc3ccn(C)n3)CC2)nn1,-63.5
